From PubChem BioAssay (EPA / NIEHS) come the findings set out here.

Inconclusive results are not listed. Calls of active or inactive are those of the source. How the source made its calls: active means hit-call score of the fitted dose curve at least 0.9, where 1 is the maximum; inconclusive means response in the unintended direction; inactive means score below 0.9.

The target of this assay is Ratio of Nucleoli Translocation and Cytoplasm, AR (gene 367) (UniProt P10275). As to the kind of experiment: UPITT_HCI_U2OS_AR_TIF2_Nucleoli_Cytoplasm_Ratio_Antagonist: University of Pittsburgh U2OS Androgen Receptor-Transcriptional Intermediary Factor 2 (AR-TIF2) Antagonism High Content Imaging Assay for Ratio of Nucleoli Translocation and Cytoplasm (AID 2283999).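 Further: antagonists lower the DHT-driven ratio of nucleolar to cytoplasmic red signal.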 From the text: UPITT_AR_TIF2_PPIB is a cell-based, high-content imaging assay that uses U2OS, a human osteosarcoma cell line, expressing a human androgen receptor fused to red fluorescent protein and the coactivator TIF2 fused to green fluorescent protein. UPITT_HCI_U2OS_AR_TIF2_Nucleoli_Cytoplasm_Ratio_Antagonist is one of four assay components measured from the UPITT_AR_TIF2_PPIB assay. It is designed to make measurements of the ratio of red fluorescence localized in the nucleolar region of the cell nucleus to red fluorescence localized in the cytoplasm as detected with high-content fluorescent imaging.Data from the assay component UPITT_HCI_U2OS_AR_TIF2_Nucleoli_Cytoplasm_Ratio_Antagonist was analyzed into 1 assay endpoint. This assay endpoint, UPITT_HCI_U2OS_AR_TIF2_Nucleoli_Cytoplasm_Ratio_Antagonist, was analyzed in the positive analysis fitting direction relative to DHT as the baseline of activity. Using a type of binding reporter, measures of receptor for loss-of-signal activity can be used to understand the binding at the pathway-level as it relates to the gene AR.
Ratio of Nucleoli Translocation and Cytoplasm, AR (gene 367), sequence (P10275 whole entry, looked up, the tested form may be a part): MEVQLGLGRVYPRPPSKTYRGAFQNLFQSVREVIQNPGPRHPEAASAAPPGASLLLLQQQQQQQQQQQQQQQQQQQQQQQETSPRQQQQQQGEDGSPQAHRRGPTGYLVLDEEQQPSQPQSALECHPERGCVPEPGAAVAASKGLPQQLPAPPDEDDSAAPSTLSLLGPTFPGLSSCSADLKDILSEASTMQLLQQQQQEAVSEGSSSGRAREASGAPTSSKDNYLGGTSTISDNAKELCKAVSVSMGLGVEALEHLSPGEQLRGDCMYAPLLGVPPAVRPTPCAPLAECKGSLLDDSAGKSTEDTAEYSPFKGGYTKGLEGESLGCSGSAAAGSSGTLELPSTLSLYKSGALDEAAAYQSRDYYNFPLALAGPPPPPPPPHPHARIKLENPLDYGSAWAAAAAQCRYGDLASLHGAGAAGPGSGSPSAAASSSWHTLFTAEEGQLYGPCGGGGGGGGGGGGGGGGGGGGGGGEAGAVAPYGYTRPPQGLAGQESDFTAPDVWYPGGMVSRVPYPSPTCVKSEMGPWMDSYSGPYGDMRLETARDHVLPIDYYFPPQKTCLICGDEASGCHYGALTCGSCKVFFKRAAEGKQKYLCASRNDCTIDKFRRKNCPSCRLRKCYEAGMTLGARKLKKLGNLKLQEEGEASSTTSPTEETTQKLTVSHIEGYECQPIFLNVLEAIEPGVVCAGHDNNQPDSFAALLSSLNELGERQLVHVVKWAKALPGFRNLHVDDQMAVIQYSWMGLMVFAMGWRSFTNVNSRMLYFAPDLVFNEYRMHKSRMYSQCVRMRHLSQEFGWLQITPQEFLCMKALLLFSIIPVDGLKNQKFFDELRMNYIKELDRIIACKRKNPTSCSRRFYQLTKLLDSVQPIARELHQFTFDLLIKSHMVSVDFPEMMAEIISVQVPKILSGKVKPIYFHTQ
Daughter plates containing 2 uL of 10 mM compounds in DMSO were prepared and replicated from the 384-well Library of Pharmacologically Active Compounds (LOPAC) master plates using the Bravo outfitted with a 384-well transfer head. Aluminum adhesive plate seals were applied with an Abgene Seal-IT 100 (Rochester, NY) plate sealer, and the plates were stored at -20 C in a Matrical MatriMinistore (Spokane, WA) automated compound storage and retrieval system. For screening, LOPAC daughter plates were withdrawn from -20C storage, thawed to ambient temperature, centrifuged 1-2 min at 50 g, and the plate seals were removed before the transfer of 98 uL of serum-free tissue culture medium (SFM) into wells using the BioTek Microflo liquid handler (BioTek, Winooski, VT) to generate a 200 uM intermediate stock concentration of library compounds (2.0% DMSO). The diluted compounds were mixed by repeated aspiration and dispensation using a 384-well P30 dispensing head on the Evolution P3 (EP3) liquid handling platform (PerkinElmer, Waltham, MA) and then 5 uL of diluted compounds was transferred to the wells of assay plates. In the LOPAC screen, compounds were individually tested at a final concentration of 20 uM (0.2% DMSO). After the diluted compounds had been transferred from the daughter plates to the primary HCS assay plates, aluminum adhesive plate seals were applied and the diluted daughter plates were stored frozen at -20C. To confirm active compounds identified in the primary screen, we withdrew the LOPAC daughter plates containing the 200 uM intermediate concentration of library compounds (2.0% DMSO) from -20C storage, thawed them to ambient temperature, centrifuged them for 1-2 min at 50 g, and removed the plate seals. A work list was generated to direct the Multiprobe Janus liquid handling platform (PerkinElmer) to cherry pick 75 uL from the wells of the diluted daughter plates that were flagged active in the primary screen and to reformat these into a 384-well plate hit confirmation daughter plate. Five microliters of primary HCS active compounds was then transferred into triplicate wells of assay plates using a 384-well P30 dispensing head on the Evolution P3 (EP3) liquid handling platform (PerkinElmer). […] Daughter plates containing 2 uL of the serially diluted compounds in DMSO were prepared and replicated from the 384-well serial dilution master plates using the Bravo outfitted with a 384-well transfer head. Aluminum adhesive plate seals were applied and plates were stored at -20C. For testing in the bioassays, daughter plates were withdrawn from -20C storage, thawed to ambient temperature, centrifuged for 1-2 min at 50 g, and the plate seals were removed before the transfer of 38 uL of SFM into wells using the BioTek Microflo liquid handler (BioTek) to generate an intermediate stock concentration of library compounds ranging from 1.95 to 500 uM (5.0% DMSO). […]
In the case of `CCCCCCCc1ccc(O)cc1`, the AC50 (in general, the concentration giving half of the maximal activity seen) was 79.6 µM (active). On to `c1cc2c3c(cccc3c1)CC2`, for which the result was inactive. Still for that read-out and setting: the same measure for `CCCCN(CC)C(=O)SCCC`: “inactive”; for `CO/N=C(/C(=O)OC)c1ccccc1COc1ccccc1C`: “inactive”; for `[N-]=[N+]=[N-]`: “inactive”. On the same count and under the same terms, the value for `ClC(Cl)=C(c1ccc(Cl)cc1)c1ccccc1Cl` was “inactive”; that for `ClC1=C(Cl)C2(Cl)C3C(Cl)C(Cl)CC3C1(Cl)C2(Cl)Cl` (stereo unspecified) was “inactive”.

For `CCCCC(CC)COP(=O)(Oc1ccccc1)Oc1ccccc1` (stereo unspecified), the result was inactive. On the same count and under the same terms, the value for `O=P(OCC(Br)CBr)(OCC(Br)CBr)OCC(Br)CBr` (stereo unspecified) was “inactive”; that for `CC1(C)CN=C(NN=C(/C=C/c2ccc(C(F)(F)F)cc2)/C=C/c2ccc(C(F)(F)F)cc2)NC1` was “inactive”.

Consider `CC(C)(C)N(NC(=O)c1ccc(Cl)cc1)C(=O)c1ccccc1`, for which the result was inactive.
